Some test systems named below: BT-549 breast; MDA-MB-435 melanoma; SW-620 colon; MCF7 breast; HCC-2998 colon; HCT-116 colon; KM12 colon.
Assay in all cases: NCI-60 one-dose screen, 48 h (100 = growth as untreated, 0 = no growth, -100 = all killed)
Settings in all cases: 10 µM unless noted

This note sets out measurements from PubChem BioAssay (NCI).

The panel holds about 83,000 compounds, 20% with a hit somewhere; the sample as a whole holds those more often.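 Compound tested at a single concentration for 48 hours in 96-well plates; a percent growth value below 10 was scored as active.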 A number with no mark means an inactive call. Active and inactive are the calls of the source.

Regarding `CCOC(=O)/C(C#N)=C1/NNC(=Nc2cccnc2)S1`, the growth in the assay on BT-549 breast is 103%; with MDA-MB-435 melanoma it was 99.2%; in the assay on SW-620 colon it was 94.9%; in the assay on MCF7 breast, 106%; with HCC-2998 colon it was 113%.

As to `O=C1CC(=O)OC(c2ccc([N+](=O)[O-])cc2)O1`, the growth in the assay with BT-549 breast is 51.4%; in the assay on MDA-MB-435 melanoma, -27.9% (active); in the assay with SW-620 colon, -42.8% (active); with MCF7 breast, 7.35% (active); in the assay with HCT-116 colon, -68.8% (active); in the assay with HCC-2998 colon, 7.55% (active). The growth in the assay with KM12 colon is -75.3% (active).

As to `CCCCN1C=CCN(CCCC)C1`, the growth in the assay with BT-549 breast is 56.9%; with MDA-MB-435 melanoma, 6.59% (active); in the assay with SW-620 colon it was 73.4%; in the assay on MCF7 breast it was 32.5%; in the assay with HCT-116 colon it was 34%; in the assay with HCC-2998 colon, 46.2%. Also, the growth in the assay with KM12 colon was 22.9%.

As for `CC(=O)OC[C@]12CC[C@@H](C(=O)CBr)[C@@H]1[C@H]1CC[C@@H]3[C@@]4(C)CC[C@H](OC(C)=O)C(C)(C)[C@@H]4CC[C@@]3(C)[C@]1(C)CC2`, the growth was 84% in the assay with BT-549 breast; 93.3% in the assay with MDA-MB-435 melanoma; 100% in the assay on SW-620 colon; 89% in the assay with MCF7 breast; 88.2% in the assay with HCT-116 colon; 111% in the assay on HCC-2998 colon. Further, in the assay with KM12 colon, the growth is 97.7%.

For `CCOC(=O)CC1CSC(N/N=C/c2ccc(-n3cccn3)cc2)=N1` (stereo not drawn), the growth with BT-549 breast is 116%; with MDA-MB-435 melanoma, 110%; with SW-620 colon, 106%; with MCF7 breast, 98.1%; with HCT-116 colon, 98.7%; in the assay with HCC-2998 colon, 103%. For the same molecule, the growth in the assay on KM12 colon is 103%.

For `COC1=CC(=O)c2ccccc2C1=O`, the growth with BT-549 breast is 85%; with MDA-MB-435 melanoma it was -48.2% (active); in the assay on SW-620 colon it was 108%; with MCF7 breast it was 56.9%; in the assay with HCT-116 colon, 29.9%; in the assay with HCC-2998 colon it was 107%. Moreover, the growth in the assay with KM12 colon is 94.8%.

On to `CN1CCC(=C(c2ccccc2)c2ccccc2)C(c2ccccc2)C1` (stereo not drawn), for which the growth was 97.1% in the assay with BT-549 breast; 102% in the assay on MDA-MB-435 melanoma; 92.9% in the assay with SW-620 colon; 86.7% with MCF7 breast; 71.3% in the assay with HCT-116 colon; 88.7% with HCC-2998 colon. Moreover, the growth in the assay with KM12 colon was 97.3%.

Regarding `CCOC(=O)c1cc(C(=O)c2ccc(OC)c(OC)c2)n2ccc(/C=C/c3cc[n+](CC(=O)c4ccc(OC)c(OC)c4)cc3)cc12`, the growth with BT-549 breast was 96.6%; in the assay on MDA-MB-435 melanoma, 99.4%; with SW-620 colon, 96.7%; in the assay on MCF7 breast, 91.1%; in the assay on HCT-116 colon, 89.7%; in the assay with HCC-2998 colon, 98.8%. Moreover, the growth in the assay on KM12 colon is 100%.

In the case of `COc1ccc(/C=N/NC(=O)c2cnn3c2NC(c2ccccc2)C3)cc1OC` (stereo not drawn), the growth in the assay with BT-549 breast was 42.3%; in the assay on MDA-MB-435 melanoma, 0.386% (active); in the assay on SW-620 colon it was 44.4%; in the assay with MCF7 breast it was 29.6%; in the assay on HCT-116 colon it was 22%; in the assay with HCC-2998 colon, 67%. In addition, the growth in the assay on KM12 colon was 44.6%.

Consider `CCc1c(Cl)nc(N)nc1Nc1ccc(C)c(C)c1`, for which the growth in the assay with BT-549 breast was 106%; in the assay with MDA-MB-435 melanoma, 99.6%; in the assay with SW-620 colon, 102%; in the assay with MCF7 breast it was 83.1%; in the assay on HCT-116 colon, 76%; in the assay on HCC-2998 colon it was 101%. Further, the growth in the assay with KM12 colon was 99.2%.

Consider `CN1C(=O)NC(c2ccc3c(c2)OCO3)C=C1c1ccccc1` (stereo not drawn), for which the growth is 90% in the assay on BT-549 breast; 97.5% with MDA-MB-435 melanoma; 78.3% with SW-620 colon; 49.9% in the assay with MCF7 breast; 78% in the assay with HCT-116 colon; 110% with HCC-2998 colon. The growth in the assay with KM12 colon is 88.2%.

Regarding `N=C(N)c1ccc(OCCCCCCCCCCOc2ccc(C(=N)N)cc2)cc1`, the growth is -84.5% (active) with BT-549 breast; -94.6% (active) with MDA-MB-435 melanoma; -91.3% (active) in the assay on SW-620 colon; -71.7% (active) in the assay with MCF7 breast; -99.7% (active) with HCT-116 colon; -94.9% (active) in the assay on HCC-2998 colon. Further, the growth with KM12 colon is -87.9% (active).

With `O=C(/C=C/c1ccc(Cl)cc1)c1ccc(NC(=O)N2CCN(c3cc4c(cc3F)c(=O)c(C(=O)O)cn4C3CC3)CC2)cc1`, the growth in the assay with BT-549 breast was 52.2%; in the assay on MDA-MB-435 melanoma, 98.8%; in the assay with SW-620 colon, 97.2%; with MCF7 breast, 22.6%; in the assay with HCT-116 colon it was 11.8%; in the assay on HCC-2998 colon it was 102%. Moreover, in the assay with KM12 colon, the growth is 85.8%.

For `O=C(Nc1ncc(Cc2cc(Cl)ccc2Cl)s1)c1cccs1`, the growth with BT-549 breast is 74.6%; in the assay with MDA-MB-435 melanoma, 4.2% (active); with SW-620 colon, 48.5%; in the assay on MCF7 breast it was 32.5%; in the assay on HCT-116 colon, 35.3%; with HCC-2998 colon it was 58.4%. Besides, the growth with KM12 colon was 31.2%.

Turning to `COc1ccc(C(C)=O)c(OC)c1`, the growth in the assay on BT-549 breast is 106%; with MDA-MB-435 melanoma, 119%; with SW-620 colon it was 106%; in the assay on MCF7 breast, 92%; in the assay with HCT-116 colon, 103%; in the assay on HCC-2998 colon it was 105%. The growth with KM12 colon was 110%.

For `C=C(C)[C@@H]1CC[C@]2(C(=O)N[C@@H](Cc3ccccc3)C(=O)OC)CC[C@]3(C)[C@H](CC[C@@H]4[C@@]5(C)CCC(=O)C(C)(C)[C@@H]5CC[C@]43C)[C@@H]12`, the growth in the assay with BT-549 breast is 105%; in the assay on MDA-MB-435 melanoma, 90.6%; with SW-620 colon, 95.4%; with MCF7 breast, 84.6%; in the assay with HCT-116 colon, 68.4%; in the assay with HCC-2998 colon it was 98.2%. Further, the growth in the assay on KM12 colon is 75.2%.

As for `COc1cc(-c2csc(NC(=O)c3cc(F)cc(C(F)(F)F)c3)n2)cc(OC)c1OC`, the growth in the assay with BT-549 breast was 41.2%; in the assay with MDA-MB-435 melanoma, -16.2% (active); with SW-620 colon it was 32.4%; with MCF7 breast it was 20.9%; in the assay on HCT-116 colon, 16.5%; with HCC-2998 colon, 72.2%. For the same molecule, in the assay on KM12 colon, the growth is 26.6%.

In the case of `c1ccc2cc(Cn3c(-c4cccc5ccccc45)[n+](Cc4ccc5ccccc5c4)c4c5ccccc5c5ccccc5c43)ccc2c1`, the growth is -70.5% (active) in the assay with BT-549 breast; -83.7% (active) with MDA-MB-435 melanoma; -78.2% (active) in the assay with SW-620 colon; -64.7% (active) in the assay on MCF7 breast; -73.5% (active) in the assay with HCT-116 colon; -84.7% (active) in the assay with HCC-2998 colon.
